Compounds without any hit were thinned out: in the full panel of roughly 79,000, 15% have a hit. A number with no mark means an inactive call. Activity calls are given as the source filed them. Rule as the data show it: active = growth inhibition above about 70%; inactive = the rest.
Experiment: NCI Yeast Anticancer Drug Screen. Data for the rad52 strain (AID 147);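 also: 0% = growth of vehicle-treated control cultures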
Conditions: S. cerevisiae rad52 mutant growth inhibition, stronger effect = higher value
Method: Growth inhibition of yeast strains with defined genetic alterations is measured as a screen for potential anti-cancer activity. Selected strains with alterations in DNA damage repair or cell cycle control were exposed to compounds and growth inhibition was measured relative to vehicle treated controls. The strain used in this assay is rad52

SMILES	growth inhibition (at 1.2 µM)	growth inhibition (at 3.7 µM)	growth inhibition (at 11.0 µM)	growth inhibition (at 33.0 µM)	growth inhibition (at 100.0 µM)
CCc1nc(N)nc(N)c1-c1ccc(NCCCCCCN)c([N+](=O)[O-])c1	-3%	0%	2%	11%	32%
COc1cc(N(C)C)ccc1/C=C\c1ccnc2ccccc12	-5%	-7%	-6%	-5%	-10%
CC1C(C#N)(C#N)C(C#N)=C(N)C1(Cl)[N+](=O)[O-] (stereo not given)	3%	33%	35%	56%	85% (active)
CSc1s[s+]c(SC)c1-c1ccccc1	13%	4%	9%	54%	72% (active)
COC(=O)c1oc([N+](=O)[O-])c(Cl)c1Cl	78% (active)	66%	71% (active)	95% (active)	99% (active)
CC(=O)C1=C(O)C2(C)c3c(O)c(C)c(O)c(C(C)=O)c3OC2(Sc2ccccc2)CC1=O (stereo not given)	24%	43%	54%	58%	86% (active)
CC(C)(C)[OH+][O-].[O-]c1ccc(Cl)cc1C=Nc1ccc(Cl)cc1[O-].[O]=[V]	0%	4%	11%	30%	59%
O=[N+]([O-])c1cc(S(=O)(=O)Nc2ccccc2)ccc1Cl	2%	6%	15%	89% (active)	98% (active)

Source: PubChem BioAssay (NCI)
